Data published in PubChem BioAssay.
A number with no mark means an inactive call. Activity calls are given as the source filed them.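 The calls were made as follows: active = inhibition at or above 50% relative to wild type and mutant plate controls; inactive = inhibition below 50%.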

assay: loss of swimming-algae plug formation – whole organism, Chlamydomonas reinhardtii, WT vs cilia-less mutant, absorbance, 96-well, primary screen (AID 463189); conditions: Chlamydomonas reinhardtii gravitaxis, OD600 absorbance, 2 days; at 10 µM; stronger effect = higher value;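 also: 0% = wild type cc124 cells in DMSO and 100% = ciliumless bld1 mutant cells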

**Q.** Which inhibition does the source give for `Nc1nc(SCc2ccc([N+](=O)[O-])cc2)c2ncn([C@@H]3O[C@H](CO)[C@H](O)C3O)c2n1` (some centres undefined) here?
**A.** The inhibition was -2.89%.

**Q.** With `Cn1c(=O)c2[nH]c(-c3ccc(S(=O)(=O)O)cc3)nc2n(C)c1=O` as the molecule, how does the inhibition read?
**A.** Its inhibition is -2.33%.

**Q.** With `Cc1cccc(C2CN(C)CCc3c2cc(O)c(O)c3Cl)c1` (centres undefined) as the molecule, how does the inhibition read?
**A.** Its inhibition is 3.56%.

**Q.** For `O=C(/C=C/c1ccc(O)c(O)c1)OCCc1ccccc1`, which inhibition is on record?
**A.** The inhibition was 1.6%.

**Q.** For `Cc1nc(N=Nc2ccc(S(=O)(=O)O)cc2S(=O)(=O)O)c(COP(=O)(O)O)c(C=O)c1O`, which inhibition is on record?
**A.** Its inhibition is 2.65%.

**Q.** For `COC(=O)[C@@H](N)Cc1ccc(O)c(O)c1`, which inhibition is on record?
**A.** The inhibition was -3.44%.

**Q.** With `Cc1scc2c1N(C(=O)CN1CCN(C)CC1)c1ccccc1NC2=O` as the molecule, how does the inhibition read?
**A.** Its inhibition is -1.6%.

**Q.** For `O=Nc1c(-c2c(O)[nH]c3ccccc23)[nH]c2ccccc12`, which inhibition is on record?
**A.** The inhibition was 1.78%.

**Q.** Which inhibition does the source give for `O=C(O)/C=C/c1cnc[nH]1` here?
**A.** Its inhibition is 1.11%.

**Q.** With `CN[C@H](CC(=O)O)C(=O)O` as the molecule, how does the inhibition read?
**A.** The inhibition was 6.26%.

**Q.** With `COc1cccc2c1[C@@H]1CN(CCCCn3c(=O)[nH]c4c(sc5ncc(-c6ccccc6)nc54)c3=O)C[C@@H]1CO2` as the molecule, how does the inhibition read?
**A.** The inhibition was 4.24%.

**Q.** With `COc1cc(OC)c(/C=C2/C(=O)Nc3ccccc32)c(OC)c1` as the molecule, how does the inhibition read?
**A.** Its inhibition is 6.51%.

**Q.** With `C=C1C(=O)O[C@@H]2[C@H]3O[C@]3(C)CCC=C(C)CC[C@@H]12` as the molecule, how does the inhibition read?
**A.** The inhibition was 4.91%.

**Q.** Which inhibition does the source give for `NCC(O)c1ccc(O)c(O)c1` (centres undefined) here?
**A.** Its inhibition is -2.37%.

**Q.** For `CCCCCCCCCCCCCCCC(=O)OC(CC(=O)O)C[N+](C)(C)C` (centres undefined), which inhibition is on record?
**A.** The inhibition was 2.15%.

**Q.** Which inhibition does the source give for `CNCCC(Oc1ccccc1OC)c1ccccc1` (centres undefined) here?
**A.** The inhibition was 13.4%.

**Q.** For `CCn1c(=O)c2[nH]c(-c3ccccc3)nc2n(CC)c1=O`, which inhibition is on record?
**A.** The inhibition was -1.12%.

**Q.** With `O=c1cc(-c2ccc(O)cc2)oc2cc(O)cc(O)c12` as the molecule, how does the inhibition read?
**A.** The inhibition was 14.8%.

**Q.** For `Nc1nc2c(nc(Br)n2C2OC3COP(=O)(O)O[C@@H]3C2O)c(=O)[nH]1` (some centres undefined), which inhibition is on record?
**A.** Its inhibition is 2.8%.

**Q.** For `CN1C2CCC1CC(NC(=O)c1nn(C)c3ccccc13)C2` (centres undefined), which inhibition is on record?
**A.** The inhibition was 10.7%.

**Q.** Which inhibition does the source give for `CCCCCCCCCCC/C=C\C(C)(C)/C=C\CCCC(=O)O` here?
**A.** Its inhibition is -1.7%.

**Q.** With `c1cnc(N2CCN(Cc3ccc4c(c3)OCO4)CC2)nc1` as the molecule, how does the inhibition read?
**A.** The inhibition was 0.952%.

**Q.** With `CN(C)CCOC(=O)COc1ccc(Cl)cc1` as the molecule, how does the inhibition read?
**A.** The inhibition was 5.22%.

**Q.** For `S=C(S)N1CCCC1`, which inhibition is on record?
**A.** Its inhibition is 21.2%.

**Q.** For `CC(C(=O)O)c1ccc(CC2CCCC2=O)cc1` (centres undefined), which inhibition is on record?
**A.** Its inhibition is -6.18%.

**Q.** For `Fc1ccc(C(OCCCc2cnc[nH]2)c2ccc(F)cc2)cc1`, which inhibition is on record?
**A.** Its inhibition is -0.416%.

**Q.** For `O=[N+]([O-])c1cccc2c(Br)[nH]nc12`, which inhibition is on record?
**A.** The inhibition was 136% (active).

**Q.** With `NC(=O)c1ncn([C@@H]2O[C@H](CO)[C@@H](O)[C@H]2O)c1O` as the molecule, how does the inhibition read?
**A.** Its inhibition is 13.2%.

**Q.** With `CCCCCCN(CCCCCC)C(=O)Cc1c(-c2ccc(F)cc2)[nH]c2ccccc12` as the molecule, how does the inhibition read?
**A.** The inhibition was 8.52%.

**Q.** With `CC1=C(C(=O)O)N2C(=O)[C@@H](NC(=O)C(N)C3=CCC=CC3)[C@H]2SC1` (some centres undefined) as the molecule, how does the inhibition read?
**A.** The inhibition was 6.7%.

**Q.** Which inhibition does the source give for `CCCCCCCCCCCCCCCCCCNC(=O)OCC(COP(=O)([O-])OCC[n+]1ccsc1)OC` (centres undefined) here?
**A.** The inhibition was 7%.

**Q.** For `CNC(=O)[C@H]1O[C@@H](n2cnc3c(NCc4ccc(N)cc4)ncnc32)C(O)[C@H]1O` (some centres undefined), which inhibition is on record?
**A.** Its inhibition is -1.61%.

**Q.** With `Nc1ccc(CCNc2ncnc3c2ncn3C2OC(CO)C(O)C2O)cc1` (centres undefined) as the molecule, how does the inhibition read?
**A.** The inhibition was 3.12%.

**Q.** For `O=C(Nc1ccc([N+](=O)[O-])cc1Cl)c1cc(Cl)ccc1O`, which inhibition is on record?
**A.** The inhibition was 43.4%.

**Q.** For `COc1cccc(-c2cc(=O)c3ccccc3o2)c1N`, which inhibition is on record?
**A.** The inhibition was 0.351%.

**Q.** With `Nc1cc(Cl)c(NC2=NCCN2)c(Cl)c1` as the molecule, how does the inhibition read?
**A.** Its inhibition is -3.5%.

**Q.** Which inhibition does the source give for `Nc1ncnc2c1ncn2[C@@H]1O[C@H](CO)[C@H](O)C1O` (some centres undefined) here?
**A.** The inhibition was 5.53%.

**Q.** With `CC(C)c1ccc2c(c1)c(SC(C)(C)C)c(CC(C)(C)C(=O)O)n2Cc1ccc(Cl)cc1` as the molecule, how does the inhibition read?
**A.** Its inhibition is 9.82%.

**Q.** Which inhibition does the source give for `CN1CCc2ccccc2Cc2[nH]c3ccccc3c2CC1` here?
**A.** Its inhibition is 10.8%.
